Calls of active or inactive are those of the source.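 How the source made its calls: active means signal falls with dose and the fitted half-maximal concentration is at most twice the highest valid tested dose; inconclusive means flat fit with a moderate signal drop, or unreliable fit; inactive means opposite effect, flat near zero, or potency past limit.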
Target: PglD acetyltransferase (Campylobacter jejuni) (UniProt O86157)
Assay: PglD acetyltransferase inhibitors, dose response, biochemical, DTNB absorbance, Campylobacter jejuni, cherry-picked samples (AID 624110)
Settings: purified C. jejuni PglD, DTNB absorbance 412 nm; series mostly up to 19.5 µM

Chain of PglD acetyltransferase (Campylobacter jejuni) (O86157 1-203): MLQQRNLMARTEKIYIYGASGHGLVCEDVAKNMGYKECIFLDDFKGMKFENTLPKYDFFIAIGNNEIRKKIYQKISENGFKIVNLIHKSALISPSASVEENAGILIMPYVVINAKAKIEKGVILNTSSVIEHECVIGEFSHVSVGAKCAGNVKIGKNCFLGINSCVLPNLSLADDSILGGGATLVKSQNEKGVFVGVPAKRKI

Row | SMILES | outcome
1 | CO[C@@H]1CN(C)C(=O)c2ccc(NS(C)(=O)=O)cc2OC[C@@H](C)N(C(=O)C2CCOCC2)C[C@H]1C | inactive
2 | CC=Cc1ccc2n(c1=O)C[C@@H]1[C@@H](CO)[C@H](C(=O)NCCOC)[C@H]2N1Cc1nccs1 (mixture of isomers) | inactive
3 | CO[C@H]1CN(C)C(=O)c2cc(NC(C)=O)ccc2OC[C@@H](C)NC[C@@H]1C | inactive
4 | Cc1noc(C)c1NC(=O)Nc1cccc2c1O[C@H](CN(C)C(=O)Nc1cccc3ccccc13)[C@@H](C)CN([C@H](C)CO)C2=O | inactive
5 | O=C(C[C@@H]1CC[C@H]2[C@@H](COC[C@H](O)CN2C(=O)Nc2cccc(F)c2)O1)NCc1ccccc1F | inactive
6 | O=C(C[C@@H]1C[C@@H]2c3cc(NC(=O)NC4CCCCC4)ccc3O[C@@H]2[C@@H](CO)O1)NCc1cccnc1 | inactive
7 | CCC(=O)Nc1ccc2c(c1)OC[C@@H](C)N(Cc1ccccn1)C[C@@H](C)[C@H](OC)CN(C)C2=O | inactive
8 | C/C=C/c1cnc2c(c1)C(=O)N([C@@H](C)CO)C[C@H](C)[C@@H](CN(C)C(=O)c1cccnc1)O2 | inactive
9 | COCC#Cc1cnc2c(c1)C(=O)N([C@@H](C)CO)C[C@H](C)[C@@H](CN(C)C(=O)C1CCC1)O2 | inactive
10 | O=C(N[C@H]1C=C[C@@H](CC(=O)N2CCCCC2)O[C@H]1CO)c1ccc2c(c1)OCO2 | inactive
11 | C[C@H]1CN([C@@H](C)CO)C(=O)c2cccc(NC(=O)Nc3ccccc3)c2O[C@H]1CN(C)C | inactive
12 | CC(C)NC(=O)N(C)C[C@@H]1Oc2ccc(NC(=O)Cc3cn(C)c4ccccc34)cc2C(=O)N([C@H](C)CO)C[C@H]1C | inactive
